For six molecules, growth results are on record in PubChem BioAssay (NCI).

Molecules are shown by their SMILES. This is part of a sample that, as a whole, favours compounds with a hit. Of some 83,000 tested, about 20% had one in any assay.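 Method: cells in 96-well plates; compound added at one concentration; 48 h incubation; percent growth measured; values under 10 scored active.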 Unmarked numbers belong to inactive results. Active and inactive are the calls of the source.

For the test, the system named is HL-60(TB) leukemia. As to the kind of experiment: NCI-60 one-dose screen, 48 h (100 = growth as untreated, 0 = no growth, -100 = all killed). The note with it: 10 µM unless noted.
As for `Cc1cc2nc(C(Cl)Cl)nc(-c3cccs3)n2n1`, the growth was -25.4% (active).
With `CCCCCc1ccc(S(=O)(=O)Nc2cc(-c3csc(NC(=O)CN4CCN(CCO)CC4)n3)ccc2OC)cc1`, the growth was -40.5% (active).
For `CCCCSC1=C(Cl)CN(c2ccccc2)C1=O` the value was 105%; for `COc1cc(NC2=C(Cl)C(=O)c3nc(C)ccc3C2=O)cc(OC)c1`, -13.4% (active); for `COc1cc(Nc2c(C#N)cnn3cc(-c4cnn(CC(C)(C)O)c4)cc23)ccc1Cl`, 47.8%.
For `NC(=O)c1c(NC(=O)c2cccc(C(F)(F)F)c2F)sc2c1CCC(=O)C2` the value was 15%.
